Screens deposited in PubChem BioAssay by National Center for Advancing Translational Sciences (NCATS).
Compounds with a hit are over-represented: about 0.72% of the library has one in this group of screens.
Eya2 phos inh – blocks the phosphatase activity of human Eya2 | recombinant Eya2, OMFP fluorescence dephosphorylation (OMFP is methylfluorescein phosphate) | AID 488837 | O00167 | Potency, µM (doses to about 76.9 µM), hits mostly inhibitors | hit rate 0.006% among 330,000
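Eya2 protein (added as 0.2 uM solution) was preincubated with compound for 10 min at ambient temperature in 50 mM HEPES pH 7.5, 50 mM NaCl, 5 uM MgCl2, 0.05% BSA, 1 mM DTT. OMFP (added at 50 uM) then reacted 10 min; fluorescence read at 485/525 nm.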
RGS4 inh – human RGS4 inhibition; Potency, µM (top dose mostly 114 µM), actives largely listed as inhibitors; Transcreener GDP fluorescence polarization, RGS4-accelerated GTP hydrolysis; P49798; hit rate 0.039% among 390,000; note: nearly all actives have a fitted effect of over 75% in size
Target sequence (P49798 whole entry, looked up): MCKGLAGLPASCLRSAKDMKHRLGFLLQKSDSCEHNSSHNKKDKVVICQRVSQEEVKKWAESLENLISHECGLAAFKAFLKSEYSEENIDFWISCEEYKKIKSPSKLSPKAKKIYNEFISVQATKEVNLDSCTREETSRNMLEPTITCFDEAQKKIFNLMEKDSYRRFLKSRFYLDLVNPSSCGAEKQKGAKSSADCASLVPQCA
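MLSMR compounds (23 nl, pin-transferred) preincubated 10 min at room temperature with a 500nM (2x) first reagent, then RGS4 at 900nM (2x) plus Transcreener GDP mix added; fluorescence polarization (620/688 nm) read before and after 90 min at 30 °C.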
Six1-Eya2 blk – inhibitors of human Six1/Eya2 interaction; AID 651725; activity change, % (concentration not given with the values); hit rate 0.56% among 360,000; AlphaScreen GST-Six1/His-Eya2 binding, biochemical; hits give low values; in the data active = activity change below about -65%; inconclusive = mostly about -30% to -63%
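Homogeneous AlphaScreen proximity assay pairing GST-Six1 with His-tagged Eya2 (added as 5X mix: 250 nM and 500 nM) in 50 mM Tris pH 8.0, 300 mM NaCl, 1 mM TCEP. Glutathione donor and nickel acceptor beads; 1 h, 37 °C, dark.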
CtBP-E1A inh – CtBP/E1A binding inhibition; activity change, % (concentration not given with the values); AlphaScreen GST-E1A/His-CtBP binding, 1536-well; hits give low values; hit rate 0.49% among 340,000; AID 651724; in the data active = activity change below about -65%; inconclusive = mostly about -30% to -63%
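Protein mix (5X: 125 nM each GST-E1A, His-CtBP) was incubated with pinned compound 2 h at 37 deg C in dark, in 50 mM Tris pH 8.0 buffer with 300 mM NaCl. Glutathione donor and nickel acceptor beads followed; AlphaScreen signal read after 1 h.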
USP2a block – blocks human ubiquitin-specific protease USP2a | hit rate 0.01% among 330,000 | O75604 | Potency, µM (highest dose often 38.3 µM), hits mostly inhibitors | USP2 core, Ub-CHOP2 coupled fluorogenic reporter, 485/531
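Cell-free coupled assay: 10nM USP2 core preincubated 30min RT with compound in Tris-HCl pH 8.0/CaCl2/CHAPS buffer, then 25nM Ub-CHOP2 and 25nM reporter substrate; fluorescence (Ex 485/Em 531) read after 60min RT, normalized to NEM inhibition, concentration-response curves fitted.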
PI4K2A block – blocks human PI4K2A kinase activity | Q9BTU6 | purified PI4K2A, ADP-Glo luminescence, 1 h; hits give low values | activity change, negative = inhibition, % at 76.9 µM | hit rate 0.13% among 420,000 | AID 1346378; in the data active = activity change below about -50%; inconclusive = mostly about -30% to -49%
Target sequence (Q9BTU6 whole entry, looked up): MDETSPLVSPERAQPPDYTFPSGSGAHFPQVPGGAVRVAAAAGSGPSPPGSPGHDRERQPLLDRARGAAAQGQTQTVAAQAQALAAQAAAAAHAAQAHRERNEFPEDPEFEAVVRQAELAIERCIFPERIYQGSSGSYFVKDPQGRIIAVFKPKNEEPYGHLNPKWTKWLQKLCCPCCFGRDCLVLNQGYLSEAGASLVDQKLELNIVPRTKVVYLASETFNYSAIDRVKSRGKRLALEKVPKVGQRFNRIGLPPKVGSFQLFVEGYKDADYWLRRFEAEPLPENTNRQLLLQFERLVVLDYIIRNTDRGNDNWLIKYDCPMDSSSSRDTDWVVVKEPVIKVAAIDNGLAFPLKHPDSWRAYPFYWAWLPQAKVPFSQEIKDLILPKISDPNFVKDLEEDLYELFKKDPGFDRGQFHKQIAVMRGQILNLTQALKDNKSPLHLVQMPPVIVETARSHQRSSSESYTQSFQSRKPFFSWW
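Compounds are screened against recombinant PI4K2A using PI as substrate and ATP, the latter dispensed at 300 microM. Reactions run one hour at ambient temperature before ADP-Glo detection; full inhibition defined by wells lacking enzyme.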
Numbers stand for hits; n = inactive; u = inconclusive; x = no result shown; ! = a repeat was not active; [ ] = another dose, or the depositor's remark. Unless noted, calls come from the whole dose curve; as a rule, active = well fitted curve in the direction sought with a large enough effect; inconclusive = small, poorly fitted or top-dose-only effect, or another doubt; inactive = no such curve, though single readings can be large; an effect the other way counts as inactive or inconclusive.

SMILES | Eya2 phos inh | RGS4 inh | Six1-Eya2 blk | CtBP-E1A inh | USP2a block | PI4K2A block
COc1ccc(C(=O)c2nccc3cc(OC)c(OC)cc23)cc1OC | n | n | n | n | n | u
CNC(=S)N=Nc1c(O)[nH]c2ccccc12 | n | n | -70 | -69 | n | n
CN(C)CCNc1cccc2sc3ccc(O)cc3c(=O)c12 | x | x | u | -66.7 | x | n
CCCCN1CCc2nc(Nc3ccc(OC)cc3OC)ncc2C1 | x | n | x | x | x | n
CC(C)C(=O)Nc1ccc(C(=O)N/N=C/c2cc(Br)cc(Br)c2O)cc1 | n | n | n | n | n | n
COCCN=c1scc(-c2ccco2)n1/N=C/c1ccc(O)c(O)c1O | n | u | -84 | -79 | n | n
O=C(O)c1ccc(N=Nc2c(O)[nH]c3ccccc23)cc1 | n | n | n | n | n | -62.1
O=C(N/N=C/c1c(O)n(Cc2ccco2)c(=O)[nH]c1=O)c1ccccc1 | n | n | -86 | -85 | n | n
O=C(Nc1ccc(Br)cc1F)c1cc(S(=O)(=O)NC2CCCC2)ccc1F | x | n | x | x | x | n
COc1ccc2nc(NN=C(C)c3ccccn3)cc(C)c2c1 | x | n | -89 | u | x | n
O=c1c(O)c(-c2ccc(O)c(O)c2)oc2cc(O)ccc12 | x | n | u | -74 | x | n
Cc1cc(O)cc2c(=O)c3ccccc3sc12 | n | u | n | x | n | n
O=C(N/N=C/C(Br)=C\c1ccccc1)c1cccs1 | n | n | n | -81 | n | n
CCOc1cc(CNC(=O)c2ccc3c(c2)N(C)C(=O)C2CCCCN32)cc(OCC)c1OCC (stereo unspecified) | x | n | x | x | x | n
C=CCn1c(CNc2ccc(C)cc2)nnc1SCC(=O)N/N=C/c1ccc(O)cc1O | n | n | -86 | -82 | n | n
COC(=O)/C(=C\c1ccc([N+](=O)[O-])cc1)NC(=O)c1ccccc1 | x | n | n | -91 | x | n
COC(=O)c1nn(-c2ccc3c(c2)OCO3)cc1O | n | n | n | n | n | n
CCCN1CNc2c(c(=O)[nH]c(=S)n2CCc2ccc(Cl)cc2)C1 | x | n | x | x | x | x
Cc1cc(Br)ccc1-n1[nH]c(C)c(C=Nc2cccc3nsnc23)c1=O | n | n | n | n | n | -54.3
O=C(N/N=C/c1ccc(F)cc1)c1cc(-c2ccccn2)nc2ccccc12 | n | n | n | n | n | n
COc1ccc(C(CCN2CCN(c3ccccc3)CC2)c2c(O)cc(OC)cc2OC)cc1 (stereo unspecified) | n | n | u | n | n | n
CC(C)NCCCC1(C(N)=O)c2ccccc2-c2ccccc21 | x | x | x | x | x | n
Cc1cc(NC(=O)CSc2nnc(CNC(=O)c3cccc(C(F)(F)F)c3)o2)no1 | n | n | -72 | -78 | n | n
COc1cccc(/C=N/Nc2cc(N3CCOCC3)ncn2)c1O | n | n | -91 | -94 | n | n
CCc1ccc(OC(=O)/C=C/c2ccco2)cc1 | n | n | n | n | n | n
SMILES | Eya2 phos inh | RGS4 inh | Six1-Eya2 blk | CtBP-E1A inh | USP2a block | PI4K2A block
CCn1c(Cc2cccs2)nnc1SCC(=O)c1ccc(Cl)cc1 | x | x | x | x | x | n
CC(=O)c1cccc(NC(=O)c2cc(-c3ccc4c(c3)OCCO4)on2)c1 | x | n | x | x | x | n
O=S(=O)(Nc1ccc(N=Nc2ccc(O)c3ccccc23)cc1)c1ccccc1 | n | n | u | u | n | n
O=[N+]([O-])c1ccc(Sc2cccc[n+]2[O-])c2nonc12 | n | n | -68 | -68 | n | u
Nc1c(C(=O)Nc2ccc(Cl)c(C(=O)O)c2)sc2nc3c(cc12)CCCC3 | n | n | -74 | -78 | n | n
O=C(O)c1ccc(Nc2cnc3ccccc3n2)cc1 | n | n[11.4 µM] | n | n | n | -55
CCN(CC)c1ccc(C(=C2C=CC(=[N+](CC)CC)C=C2)c2ccc(N(CC)CC)cc2)cc1 | x | u | -78 | -90 | x | -71
COc1cc(/C=C/[N+](=O)[O-])ccc1OCc1cccc(C(=O)O)c1 | n | u | -76.4 | n | u | -51.0
CCN(CC)c1ccc(/C=N/NC(=O)c2ccco2)c(O)c1 | n | n | -65 | u | n | n
Cc1ccc(C=NNC(=O)CSc2nc3sc4c(c3c(=O)n2-c2ccccc2)CCCC4)s1 | x | x | x | x | x | n
O=C(Nc1cccc(S(=O)(=O)C(F)(F)F)c1)[C@H]1C[C@H](O)[C@@H](CO)O1 | x | x | n | n | x | n
Cc1cc(=O)[nH]c(N/N=C/c2ccc(-c3ccc(F)cc3)o2)n1 | n | u | -85 | -82 | n | n
COc1cccc(/C=N/Nc2nnc(C)n2N)c1O | n | n | -73 | -88 | n | n
O=C(c1ccccc1)c1ccccn1 | n | n | n | n | n | n
CCN(CC)CCNc1ccc(CO)c2sc3ccccc3c(=O)c12 | n | n | n | u | n | n
CC(=NNc1nc2ccccc2o1)c1ncccn1 | x | n | -89.8 | n | x | n
N#C/C(=C\c1ccc(OC(=O)c2ccccn2)cc1)C(N)=O | n | n | -90 | n | n | n
CN(Cc1cc([N+](=O)[O-])c2cccnc2c1O)C1CCCCC1 | n | x | x | x | n | x
Cc1c(C(=O)NCc2ccc(OC(C)C)cc2)sc2ncnc(N(C)C3CCCCC3)c12 | x | n | x | x | x | n
Nc1ncnc2c1ncn2[C@@H]1O[C@H](COP(=O)(O)OP(=O)(O)OP(=O)(O)O)[C@@H](O)[C@H]1O | n | n | n | n | n | n
COc1cccc(/C=N/NC(=O)c2ccc(-c3ccccc3)cc2)c1O | n | n | n | n | n | n
COC(=O)[C@@]12CCCCC3=C1N(CCC3)C(=O)[C@H]2CC(=O)NCCc1ccccc1OC | x | x | x | x | x | n
CCOc1ccc(NC(=O)Nc2cc(C)ccc2F)cc1 | n | n | n | n | n | -64
S=C(NCc1ccccn1)NN=Cc1ccccn1 | x | u | -91 | n | x | n
COc1ccc(-c2nc3scc(CCNS(=O)(=O)c4ccc5c(c4)OCCO5)n3n2)cc1 | x | n | x | x | x | n
CC12CCC(C(=O)N/N=C/c3ccc(O)cc3O)(OC1=O)C2(C)C (stereo unspecified) | n | n | -67.5 | -88.5 | n | n
CC(=O)/C(=N/Nc1ccccc1[N+](=O)[O-])N1CCCc2ccccc21 | n | n | -74 | -75 | n | n
COc1ccc(-n2nc(C(=O)N3CCN(c4cccc(C)c4)C(C)C3)c3c4ccccc4n(C)c3c2=O)cc1Cl (stereo unspecified) | x | n | x | x | x | n
COc1ccc(OC(=O)/C=C/c2ccc([N+](=O)[O-])cc2)cc1 | n | n | n | -87 | n | n
O=C(CN(Cc1ccccc1)S(=O)(=O)c1ccc2c(c1)OCCO2)N/N=C/c1ccc(F)cc1 | n | n | n | n | n | n
